# Test results: PubChem BioAssay (Tox21)
# Results filed as inconclusive are left out. Values without a mark were called inactive. Calls come from the whole dose curve; as a rule, active = well fitted inhibition curve with a large enough effect in the repeat runs; inconclusive = weak or mixed curves, or effect the other way; inactive = no such curve, though single readings can be large or run the other way.
# Molecular target: Nuclear receptor subfamily 1 group I member 3 (Homo sapiens) (UniProt Q14994)
# Sequence (Q14994 whole entry, looked up): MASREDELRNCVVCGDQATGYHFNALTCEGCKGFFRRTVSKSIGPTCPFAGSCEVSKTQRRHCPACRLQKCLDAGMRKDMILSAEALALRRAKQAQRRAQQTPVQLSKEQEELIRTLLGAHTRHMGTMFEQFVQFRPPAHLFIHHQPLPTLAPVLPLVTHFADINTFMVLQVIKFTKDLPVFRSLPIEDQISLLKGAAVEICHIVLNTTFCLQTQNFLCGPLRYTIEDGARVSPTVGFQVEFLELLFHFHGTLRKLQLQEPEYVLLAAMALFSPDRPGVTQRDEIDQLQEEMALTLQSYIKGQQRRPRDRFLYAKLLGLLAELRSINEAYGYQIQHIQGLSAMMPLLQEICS
# Experiment: qHTS assay to identify small molecule antagonists of the constitutive androstane receptor (CAR) signaling pathway (AID 1224838);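 note: HepG2 cells stably expressing hCAR with CYP2B6 luciferase reporter stimulated by CITCO; nearly all actives have a fitted effect of over 40% in size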
# Conditions: HepG2-CYP2B6-hCAR luciferase, CITCO-stimulated, 24 h; series mostly up to 92.4 µM; activity, negative = inhibition: at the top concentration
# Text: U.S. Tox21 Program National Center for Advancing Translational Sciences [NCATS] NIH Chemical Genomics Center [NCGC] U.S. Environmental Protection Agency [EPA] National Institutes of Environmental Health Sciences [NIEHS] National Toxicology Program [NTP] U.S. Food and Drug Administration [FDA] Tox21 Assay Overview: The constitutive androstane receptor (CAR) is a nuclear receptor which regulates multiple drug metabolizing enzymes (DMEs) and transporters. Activating CAR will generally increase the transcription and subsequent translation of CYP2B6 and CYP3A4. These two DMEs represent about 50% of the drug metabolizing potential in the body. When CAR is deactivated, the metabolizing potential in the body will decrease, subsequently increasing the toxicity in the body or lowering the therapeutic potential of a pro-drug. Recently, there have also been studies performed indicating CARs role in energy metabolism and cancer therapy. Therefore, inhibiting CARs activity could have a potential effect on diabetes and cancer. Identifying environmental toxins and compounds which modulate CAR, through the use of the Tox21 10K compound collection, will be an important step in determining the toxicity and potential therapeutic effects these factors will have on the human body.
# Tox21 Assay Protocol Summary: A double-stable (hCAR and CYP2B6-2.2kb) transfected cell line, derived from human hepatoma (HepG2) cells, was utilized for the duration of the quantitative high-throughput screens. The HepG2-CYP2B6-hCAR cells suspended in DMEM culture medium supplemented with 10% FBS, 5 ug/mL blasticidin, 0.5 mg/mL geneticin, 100 U/mL penicillin and 100 ug/mL streptomycin were dispensed at 2500 cells/4 uL/well in 1536-well white solid bottom plates using a Multidrop Combi. After the assay plates were incubated at 37 C/5% CO2 for 4 hrs, 23 nL of compounds at 15 concentrations (from 5-48 columns) or positive control (from 1 to 4 columns) were transferred to the assay plates using a Pintool station. One uL of CITCO, was added using a Flying Reagent Dispenser to generate a final concentration of 50 nM CITCO inside each well. After a 24 hr incubation period at 37 C/5% CO2, four uL of ONE-Glo reagent was added into the assay plates using a Flying Reagent Dispenser. After a 30 min incubation period at room temperature, the luminescence intensity in the assay plates was measured using a ViewLux plate reader.
# % is set by controls: 0 for no effect and ±100 for the full control effect.
row,Compound,"activity, negative = inhibition"
1,COc1cc(OC)nc(NC(=O)NS(=O)(=O)c2ncccc2C(=O)N(C)C)n1,0.289%
2,CN(C)CCc1ccc(O)cc1,-3.43% [at 42.5 µM]
3,O=C(CCN1CC1)OCC(CO)(COC(=O)CCN1CC1)COC(=O)CCN1CC1,-11.6%
4,CCN(CC)C(=O)[C@@H]1C=C2c3cccc4[nH]cc(c34)C[C@H]2N(C)C1,56.8% [at 240 µM]
5,CC(CCc1ccccc1)NC(C)C(O)c1ccc(O)cc1 (stereo not given),23.9% [at 42.5 µM]
6,CNC(=O)N(C)c1nc2ccccc2s1,362%
7,CCN(CC)C(C)C(=O)c1ccccc1 (stereo not given),7.23% [at 42.5 µM]
8,CCCCCCI,14%
9,CCCSC(=O)N(CCC)CCC,-3.41%
10,CC(C)(C)OC(=O)c1ncn2c1[C@@H]1CCCN1C(=O)c1c(Br)cccc1-2,42.4% [at 42.5 µM]
11,Nc1cc(Cl)ccc1O,323%
12,O=[N+]([O-])c1cccc2cccnc12,119%
13,COc1cc(OC)nc(NC(=O)NS(=O)(=O)c2ncccc2OCC(F)(F)F)n1,6.67%
14,CCCCC(=O)Cl,2.07%
15,CNC(=O)Oc1ccccc1C1OCCO1,12.6%
16,CCC/C(=N\OCC)C1=C(O)CC(CC(C)SCC)CC1=O (stereo not given),36.7%
17,CC1(C)COP(Oc2ccccc2)OC1,33.4%
18,C(CCOCC1CO1)COCC1CO1 (stereo not given),-7.2%
19,CCOC(=O)N(C)C(=O)CSP(=S)(OCC)OCC,56.1%
20,O=C(Nc1ccccc1)c1ccccc1I,255%

row,Compound,"activity, negative = inhibition"
1,CN/C(=N\[N+](=O)[O-])NCC1CCOC1 (stereo not given),10.4%
2,ClCC(Cl)Cl,-21.1%
3,CCOP(=S)(OCC)Oc1cc(-c2ccccc2)on1,257%
4,COP(=S)(OC)Oc1c(Cl)cc(C)cc1Cl,81.3%
5,Oc1c(Cl)cccc1Cl,19.2%
6,C#CCN1C(=O)COc2cc(F)c(N3C(=O)C4=C(CCCC4)C3=O)cc21,71%
7,CNC(=O)Oc1ccc(N(C)C)c(C)c1,75.7%
8,C1CCC(C2CCCCC2)CC1,1.17%
9,CCC(=O)c1ccccc1,7.71%
10,CCCSC(=O)Cl,10.4%
11,C[C@]12CC[C@H]3[C@@H](CCC4=CC(=O)CC[C@@]43C)[C@@H]1CC[C@@H]2C(=O)O,-2.16% [at 42.5 µM]
12,Clc1cccc(N2CCNCC2)c1,18.3% [at 42.5 µM]
13,CC(COc1ccc(Oc2ccccc2)cc1)Oc1ccccn1 (stereo not given),221%
14,COCC(=O)N(c1c(C)cccc1C)N1CCOC1=O,0.169%
15,CCS(=O)(=O)CCSP(=O)(OC)OC,67.4%
16,CNC(=O)Oc1c(C(C)(C)C)cc(C)cc1C(C)(C)C,0.621%
17,CC(=O)Nc1cc([As](=O)(O)O)ccc1O,-13.1% [at 42.5 µM]
18,COP(N)(=S)Oc1ccccc1C(=O)OC(C)C (stereo not given),65.7%
19,CCS(=O)(=O)C(C)(C)S(=O)(=O)CC,-6.1% [at 42.5 µM]
20,CSc1nc(N=[N+]=[N-])nc(NC(C)C)n1,38.8%
